Test results reported in PubChem BioAssay (Tox21).
Inconclusive results are not listed. Activity calls are given as the source filed them. Unless noted, calls follow the shape of the dose curve; as a rule, active = well fitted curve in the direction sought with a large enough effect in the repeat runs; inconclusive = weak or mixed curves; inactive = no such curve, though single readings can be large; an effect the other way counts as inactive or inconclusive.

Tests used:
[1] = molecular target: Retinoic acid receptor RXR-alpha (Homo sapiens) (UniProt P19793); test: qHTS assay to identify small molecule agonists of the RXR signaling pathway (AID 1159527; calls by dose curve; also: nearly all actives have a fitted effect of over 35% in size)
Procedure, shortened: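 Reporter activation is measured as beta-lactamase activity via FRET substrate cleavage (emission 460/530 nm) in HEK 293T cells expressing an RXR-alpha-driven bla construct, following 16 hr compound exposure at 37 C.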

[2] = qHTS assay to identify small molecule agonists of the RXR signaling pathway - cell viability counter screen (AID 1159529); also: series mostly up to about 77 µM; nearly all actives have a fitted effect of over 50% in size
Procedure, shortened: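 Tox21 10K compounds were tested for cytotoxicity against GeneBLAzer RXR-alpha HEK 293T cells grown in 2% charcoal-stripped FBS. Exposure lasted 16 hr at 37 C, 5% CO2; viability read by CellTiter-Glo luminescence.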

[3] = qHTS assay to identify small molecule antagonists of the retinoid acid receptor (RAR) signaling pathway - cell viability counter screen (AID 1159551); also: nearly all actives have a fitted effect of over 35% in size
Procedure, shortened: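 Cytotoxicity counter screen in C3RL4 cells: 6 h compound exposure with 1 uM retinol (final), viability from cellular ATP by luminescence.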

[4] = qHTS assay to identify small molecule antagonists of the retinoic acid receptor (RAR) signaling pathway (AID 1159552; also: nearly all actives have a fitted effect of over 50% in size)
Procedure, shortened: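 Overnight-plated C3RL4 reporter cells get compound, then retinol to 1 uM final; plates sit 6 hr at 37 C, 5% CO2. A luciferase reagent is added and light output recorded after 30 min at room temperature.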

[5] = qHTS assay to identify small molecule agonists of the retinoic acid receptor (RAR) signaling pathway (AID 1159553)
Procedure, shortened: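 Agonist activity was scored in C3RL4 cells bearing a retinoic acid response element luciferase construct. Cells were treated with compounds for 6 hr at 37 C, and luciferase signal was measured as luminescence.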

[6] = qHTS assay to identify small molecule antagonists of the estrogen related receptor (ERR) signaling pathway - cell viability counter screen (AID 1224818);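 also: series mostly up to about 46 µM; viability measured after 17.5 h of compound exposure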
Procedure, shortened: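 Cells carrying the ERR pathway reporter were seeded and incubated for 6 hours before compound addition. After a 17.5-hour exposure at 37 C, live-cell protease activity was measured by CellTiter-Fluor fluorescence following 30 minutes of incubation.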

[7] = qHTS assay to identify small molecule antagonists of the estrogen related receptor signaling pathway with the pleiotropic PPARgamma coactivator (PGC) cell viability counter screen (AID 1224822;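 also: series mostly up to about 46 µM; viability read after 17.5 h compound exposure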)
Procedure, shortened: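 Seed PGC/ERR cells (2,000/well); incubate 6 h at 37 C/5% CO2; pin-transfer compounds in DMSO; incubate 17.5 h at 37 C; add CellTiter-Fluor; after 30 min read fluorescence.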

[8] = qHTS assay to identify small molecule antagonists of the estrogen related receptor (ERR) signaling pathway from Tox21 library - cell viability counter screen (AID 1224834); also: nearly all actives have a fitted effect of over 30% in size
Procedure, shortened: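 Cytotoxicity of test substances is gauged in the same ERR cells used for the antagonist screen, after 17.5 h of compound treatment at 37 C, by CellTiter-Fluor fluorescence measured after 30 min.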

[9] = qHTS assay to identify small molecule agonists of the constitutive androstane receptor (CAR) signaling pathway - cell viability counter screen (AID 1224836); also: series mostly up to about 92 µM; nearly all actives have a fitted effect of over 45% in size
Procedure, shortened: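 Fluorescence from CellTiter-Fluor indicates live cells after 23 h exposure. The human hepatoma line expresses hCAR and a CYP2B6-2.2kb reporter. Incubation medium contains 0.75 uM PK11195 (final).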

[10] = qHTS assay to identify small molecule antagonists of the constitutive androstane receptor (CAR) signaling pathway - cell viability counter screen (AID 1224837); also: series mostly up to about 92 µM; nearly all actives have a fitted effect of over 45% in size
Procedure, shortened: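 Multiplexed cytotoxicity read-out for the CAR antagonist screen: double-stable HepG2-CYP2B6-hCAR cells co-treated with 50 nM CITCO (final) and compound over 15 concentrations, incubated 23 hr, then assessed by CellTiter-Fluor fluorescence.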

[11] = molecular target: Nuclear receptor subfamily 1 group I member 3 (Homo sapiens) (UniProt Q14994); test: qHTS assay to identify small molecule antagonists of the constitutive androstane receptor (CAR) signaling pathway (AID 1224838); also: nearly all actives have a fitted effect of over 40% in size
Procedure, shortened: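 Compounds were titrated across 15 concentrations onto HepG2 cells double-stably expressing hCAR and a CYP2B6-2.2kb reporter, together with 50 nM CITCO (final). After 24 h at 37 C, luciferase activity was measured by luminescence.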

[12] = molecular target: Nuclear receptor subfamily 1 group I member 3 (Homo sapiens) (UniProt Q14994); test: qHTS assay to identify small molecule agonists of the constitutive androstane receptor (CAR) signaling pathway (AID 1224839);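 also: HepG2 cells stably carrying human CAR and a CYP2B6 luciferase reporter; series mostly up to about 92 µM; nearly all actives have a fitted effect of over 15% in size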
Procedure, shortened: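 Stable hCAR/CYP2B6-2.2kb HepG2 line in DMEM with 10% FBS; compounds (15 concentrations) and 0.75 uM PK11195 final, 24 h at 37 C/5% CO2, then ONE-Glo luminescence after 30 min.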

[13] = qHTS assay to identify small molecule antagonists of the estrogen related receptor signaling pathway with the pleiotropic PPARgamma coactivator (PGC) from Tox21 10K library - cell viability counter screen (AID 1224840; active = well fitted cell-killing curve with a large enough effect in the repeat runs, not every such curve was filed as active; also: nearly all actives have a fitted effect of over 40% in size)
Procedure, shortened: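 Step one, plate 2,000 PGC/ERR cells per well; step two, incubate 6 h at 37 C/5% CO2; step three, pin-transfer compounds; step four, incubate 17.5 h; step five, add CellTiter-Fluor and read fluorescence after 30 min.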

[14] = molecular target: Thyrotropin receptor (Homo sapiens) (UniProt P16473); test: qHTS assay to identify small molecule agonists of the thyroid stimulating hormone receptor (TSHR) signaling pathway (AID 1224843; calls by dose curve; also: nearly all actives have a fitted effect of over 45% in size)
Procedure, shortened: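 TSHR-expressing HEK293 cells (800 per well) were exposed to compounds for 30 min at room temperature. cAMP was then detected by HTRF competition with cAMP-d2 and anti-cAMP cryptate, read after 1 h at room temperature. Fifteen concentrations, triplicate.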

[15] = molecular target: Luciferin 4-monooxygenase (Photinus pyralis) (UniProt P08659); test: qHTS assay to identify small molecule inhibitors of firefly luciferase (AID 1224835); also: series mostly up to about 120 µM; nearly all actives have a fitted effect of over 25% in size
Procedure, shortened: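 Quantitative HTS format; KM concentrations of both substrates. Purified P. pyralis FLuc activity quantified from luminescence images.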

[16] = qHTS assay to identify small molecule antagonists of the estrogen related receptor signaling pathway with the pleiotropic PPARgamma coactivator (PGC) from Tox21 10K library (AID 1224841; call rule not given here; also: series mostly up to about 92 µM; actives are mostly falling curves and most rising ones were filed inactive; nearly all actives have a fitted effect of over 50% in size)
Procedure, shortened: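 Antagonism in this quantitative HTS is taken from loss of luciferase signal in PGC/ERR cells. Cells (2,000/well) are treated with compounds in DMSO after a 6 h settling period and read by One-Glo luminescence after 18 h.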

[17] = qHTS assay to identify small molecule agonists of the estrogen related receptor signaling pathway with the pleiotropic PPARgamma coactivator (PGC) from Tox21 10K library (AID 1224842); also: nearly all actives have a fitted effect of over 15% in size
Procedure, shortened: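 PGC/ERR reporter cells (NTP line) were seeded 2,000 per well, rested 6 h at 37 C/5% CO2, then pin-dosed with compounds in DMSO for 18 h at 37 C; luciferase read by One-Glo luminescence after 30 min at room temperature.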

Measured: Potency

Sequence of Thyrotropin receptor (Homo sapiens) (P16473 whole entry, looked up): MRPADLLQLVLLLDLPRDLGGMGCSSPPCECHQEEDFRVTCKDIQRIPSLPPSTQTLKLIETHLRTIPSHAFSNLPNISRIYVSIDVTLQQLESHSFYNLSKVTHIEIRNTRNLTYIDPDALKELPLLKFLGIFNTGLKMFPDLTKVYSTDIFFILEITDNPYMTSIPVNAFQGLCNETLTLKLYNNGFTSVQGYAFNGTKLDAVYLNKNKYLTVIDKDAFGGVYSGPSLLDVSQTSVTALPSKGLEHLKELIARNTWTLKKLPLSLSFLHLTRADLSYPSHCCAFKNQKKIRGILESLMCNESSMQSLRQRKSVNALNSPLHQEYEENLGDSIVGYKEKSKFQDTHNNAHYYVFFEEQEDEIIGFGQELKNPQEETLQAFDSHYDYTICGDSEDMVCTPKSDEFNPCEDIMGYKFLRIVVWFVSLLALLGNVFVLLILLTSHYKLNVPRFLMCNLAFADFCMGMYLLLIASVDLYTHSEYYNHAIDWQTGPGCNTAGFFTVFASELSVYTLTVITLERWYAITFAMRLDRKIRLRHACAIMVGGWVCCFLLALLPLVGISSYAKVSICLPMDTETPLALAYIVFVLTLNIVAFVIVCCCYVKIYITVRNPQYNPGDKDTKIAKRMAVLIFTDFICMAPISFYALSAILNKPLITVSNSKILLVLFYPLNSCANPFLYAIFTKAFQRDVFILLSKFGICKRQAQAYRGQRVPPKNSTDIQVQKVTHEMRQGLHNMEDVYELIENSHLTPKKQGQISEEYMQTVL
Sequence of Retinoic acid receptor RXR-alpha (Homo sapiens) (P19793 whole entry, looked up): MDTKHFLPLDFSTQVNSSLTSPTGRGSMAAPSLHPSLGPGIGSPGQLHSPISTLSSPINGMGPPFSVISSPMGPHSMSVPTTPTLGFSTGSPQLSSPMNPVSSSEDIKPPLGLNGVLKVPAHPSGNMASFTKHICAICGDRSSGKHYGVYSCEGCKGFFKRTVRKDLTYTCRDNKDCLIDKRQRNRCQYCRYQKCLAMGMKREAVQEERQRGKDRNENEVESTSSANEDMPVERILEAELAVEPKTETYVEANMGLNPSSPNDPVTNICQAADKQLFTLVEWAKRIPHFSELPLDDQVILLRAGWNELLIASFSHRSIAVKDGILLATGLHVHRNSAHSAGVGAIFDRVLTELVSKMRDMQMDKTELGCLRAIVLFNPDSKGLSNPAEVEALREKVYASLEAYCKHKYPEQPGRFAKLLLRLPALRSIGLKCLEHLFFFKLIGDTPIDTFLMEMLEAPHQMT
Sequence of Luciferin 4-monooxygenase (Photinus pyralis) (P08659 whole entry, looked up): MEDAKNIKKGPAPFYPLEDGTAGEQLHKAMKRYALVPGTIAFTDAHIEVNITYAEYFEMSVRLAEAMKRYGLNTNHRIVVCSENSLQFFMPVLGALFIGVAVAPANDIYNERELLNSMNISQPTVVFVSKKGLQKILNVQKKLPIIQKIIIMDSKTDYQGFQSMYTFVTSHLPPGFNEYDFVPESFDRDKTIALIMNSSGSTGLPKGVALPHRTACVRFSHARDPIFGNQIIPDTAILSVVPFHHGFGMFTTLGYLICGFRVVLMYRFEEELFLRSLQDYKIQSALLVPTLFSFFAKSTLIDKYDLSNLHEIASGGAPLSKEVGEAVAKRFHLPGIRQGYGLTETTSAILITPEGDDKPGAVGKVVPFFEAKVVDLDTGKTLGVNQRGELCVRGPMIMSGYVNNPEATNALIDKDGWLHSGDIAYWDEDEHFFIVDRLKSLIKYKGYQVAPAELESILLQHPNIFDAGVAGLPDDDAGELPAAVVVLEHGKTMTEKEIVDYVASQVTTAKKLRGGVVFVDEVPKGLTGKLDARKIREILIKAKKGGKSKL
Sequence of Nuclear receptor subfamily 1 group I member 3 (Homo sapiens) (Q14994 whole entry, looked up): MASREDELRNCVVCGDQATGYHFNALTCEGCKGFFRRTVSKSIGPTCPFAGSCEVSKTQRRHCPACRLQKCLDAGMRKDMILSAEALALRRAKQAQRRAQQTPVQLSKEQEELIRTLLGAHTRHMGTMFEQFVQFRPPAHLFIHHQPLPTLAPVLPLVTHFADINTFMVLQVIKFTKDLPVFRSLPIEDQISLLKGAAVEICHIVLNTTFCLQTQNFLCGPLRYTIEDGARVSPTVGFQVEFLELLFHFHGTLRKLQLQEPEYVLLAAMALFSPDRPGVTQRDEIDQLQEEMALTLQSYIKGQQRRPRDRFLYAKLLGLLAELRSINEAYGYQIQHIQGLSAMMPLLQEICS

CC[N+](C)(C)c1cccc(O)c1
inactive: [1] | [2] | [3] | [4] | [5] | [6] | [7] | [8] | [9] | [10] | [11] | [12] | [13] | [14]

CC/C=C\CCOC(C)=O
inactive: [1] | [2] | [3] | [4] | [5] | [8] | [15] | [9] | [10] | [11] | [12] | [13] | [16] | [17] | [14]

N[C@H]1CN(c2c(F)cc3c(=O)c(C(=O)O)cn(C4C[C@H]4F)c3c2Cl)CC12CC2 (some centres undefined)
inactive: [1] | [2] | [3] | [4] | [5] | [8] | [15] | [9] | [10] | [11] | [12] | [13] | [16] | [17] | [14]

CC(C)CNCC(C)C
inactive: [1] | [2] | [3] | [4] | [5] | [8] | [15] | [9] | [10] | [11] | [12] | [13] | [16] | [17] | [14]

C[C@H]1C[C@@H](O)CC(C)(C)C1
inactive: [1] | [2] | [3] | [4] | [5] | [8] | [15] | [9] | [10] | [11] | [12] | [13] | [16] | [17] | [14]

CCOC(=O)c1cccc(N)c1
inactive: [1] | [2] | [3] | [4] | [5] | [8] | [15] | [9] | [10] | [11] | [12] | [13] | [16] | [17] | [14]

CCCCNC(=O)NCCCC
inactive: [1] | [2] | [3] | [4] | [5] | [8] | [15] | [9] | [10] | [11] | [12] | [13] | [16] | [17] | [14]

CCCCCCCCS(=O)(=O)Cl
inactive: [1] | [2] | [3] | [4] | [5] | [8] | [15] | [9] | [10] | [11] | [12] | [13] | [16] | [17] | [14]

CC(=O)N(CC(O)CO)c1c(I)c(C(=O)NCCO)c(I)c(C(=O)NCC(O)CO)c1I (centres undefined)
inactive: [1] | [2] | [3] | [4] | [5] | [8] | [15] | [9] | [10] | [11] | [12] | [13] | [16] | [17] | [14]

Nc1c[n+](N2CCOCC2)no1
inactive: [1] | [2] | [3] | [4] | [5] | [8] | [15] | [9] | [10] | [11] | [12] | [13] | [16] | [17] | [14]

CN1N=C(C(N)=O)CCC1=O
inactive: [1] | [2] | [3] | [4] | [5] | [8] | [15] | [9] | [10] | [11] | [12] | [13] | [16] | [17] | [14]

CC(C)NCCCC1(C(N)=O)c2ccccc2-c2ccccc21
inactive: [1] | [2] | [3] | [4] | [5] | [8] | [15] | [9] | [10] | [11] | [12] | [13] | [16] | [17] | [14]

CCOC(=O)c1c(C)n(C)c2ccc(O)cc12
inactive: [1] | [2] | [3] | [4] | [5] | [8] | [15] | [9] | [10] | [11] | [12] | [13] | [16] | [17] | [14]

Nc1ccccc1S(=O)(=O)O
inactive: [1] | [2] | [3] | [4] | [5] | [8] | [15] | [9] | [10] | [11] | [12] | [13] | [16] | [17] | [14]

COCCCOCCCOC
inactive: [1] | [2] | [3] | [4] | [5] | [8] | [15] | [9] | [10] | [11] | [12] | [13] | [16] | [17] | [14]

COc1ccc2c(c1)c(CC(=O)OCC(=O)O)c(C)n2C(=O)c1ccc(Cl)cc1
inactive: [1] | [2] | [3] | [4] | [5] | [8] | [15] | [9] | [10] | [11] | [12] | [13] | [16] | [17] | [14]

CN1CCCC1
inactive: [1] | [2] | [3] | [4] | [5] | [8] | [15] | [9] | [10] | [11] | [12] | [13] | [16] | [17] | [14]
